The text below walks through data of ChEMBL document CHEMBL3988442, “University of Dundee, Small-Polar-MMV Screening Library” (2021).

For some assays here: Potency and affinity values are given separately.

Holding throughout (parameters): scale not given: direction of the effect not stated beside the values
For test [1], the target named is Protein translocase subunit SecA (Escherichia coli (strain K12)) (UniProt P10408). Nature of the test: Assay to Identify E. coli SecA ATPase Inhibitors. Type of test: functional. The following applies: 30 µM.
Chain of Protein translocase subunit SecA (Escherichia coli (strain K12)) (P10408 whole entry): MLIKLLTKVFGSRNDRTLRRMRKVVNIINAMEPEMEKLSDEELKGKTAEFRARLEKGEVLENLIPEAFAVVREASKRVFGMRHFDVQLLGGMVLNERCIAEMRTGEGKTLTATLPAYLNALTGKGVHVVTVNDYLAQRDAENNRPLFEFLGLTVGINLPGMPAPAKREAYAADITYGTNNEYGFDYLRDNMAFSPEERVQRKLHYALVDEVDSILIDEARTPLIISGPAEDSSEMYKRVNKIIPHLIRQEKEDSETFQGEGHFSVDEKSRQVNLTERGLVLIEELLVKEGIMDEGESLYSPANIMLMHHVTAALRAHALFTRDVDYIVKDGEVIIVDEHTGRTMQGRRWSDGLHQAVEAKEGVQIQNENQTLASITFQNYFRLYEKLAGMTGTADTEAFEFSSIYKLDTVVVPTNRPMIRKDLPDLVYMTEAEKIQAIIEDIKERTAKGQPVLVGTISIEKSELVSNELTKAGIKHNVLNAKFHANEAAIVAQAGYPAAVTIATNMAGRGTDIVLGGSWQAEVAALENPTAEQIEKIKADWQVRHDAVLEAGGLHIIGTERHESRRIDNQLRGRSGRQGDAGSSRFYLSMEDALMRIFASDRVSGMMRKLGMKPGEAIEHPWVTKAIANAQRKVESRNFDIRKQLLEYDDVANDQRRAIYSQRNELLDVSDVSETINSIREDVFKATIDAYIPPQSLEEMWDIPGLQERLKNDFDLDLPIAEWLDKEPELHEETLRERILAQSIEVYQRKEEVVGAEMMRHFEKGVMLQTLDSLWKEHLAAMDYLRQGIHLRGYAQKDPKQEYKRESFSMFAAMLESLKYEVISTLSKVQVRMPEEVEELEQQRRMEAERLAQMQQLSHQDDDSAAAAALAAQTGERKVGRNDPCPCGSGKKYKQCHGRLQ
For test [2], the target named is T1, Ubiquitin-activating enzyme e1, putative (Leishmania donovani (strain BPK282A1)) (UniProt E9BSI1).
T1 sequence (whole entry): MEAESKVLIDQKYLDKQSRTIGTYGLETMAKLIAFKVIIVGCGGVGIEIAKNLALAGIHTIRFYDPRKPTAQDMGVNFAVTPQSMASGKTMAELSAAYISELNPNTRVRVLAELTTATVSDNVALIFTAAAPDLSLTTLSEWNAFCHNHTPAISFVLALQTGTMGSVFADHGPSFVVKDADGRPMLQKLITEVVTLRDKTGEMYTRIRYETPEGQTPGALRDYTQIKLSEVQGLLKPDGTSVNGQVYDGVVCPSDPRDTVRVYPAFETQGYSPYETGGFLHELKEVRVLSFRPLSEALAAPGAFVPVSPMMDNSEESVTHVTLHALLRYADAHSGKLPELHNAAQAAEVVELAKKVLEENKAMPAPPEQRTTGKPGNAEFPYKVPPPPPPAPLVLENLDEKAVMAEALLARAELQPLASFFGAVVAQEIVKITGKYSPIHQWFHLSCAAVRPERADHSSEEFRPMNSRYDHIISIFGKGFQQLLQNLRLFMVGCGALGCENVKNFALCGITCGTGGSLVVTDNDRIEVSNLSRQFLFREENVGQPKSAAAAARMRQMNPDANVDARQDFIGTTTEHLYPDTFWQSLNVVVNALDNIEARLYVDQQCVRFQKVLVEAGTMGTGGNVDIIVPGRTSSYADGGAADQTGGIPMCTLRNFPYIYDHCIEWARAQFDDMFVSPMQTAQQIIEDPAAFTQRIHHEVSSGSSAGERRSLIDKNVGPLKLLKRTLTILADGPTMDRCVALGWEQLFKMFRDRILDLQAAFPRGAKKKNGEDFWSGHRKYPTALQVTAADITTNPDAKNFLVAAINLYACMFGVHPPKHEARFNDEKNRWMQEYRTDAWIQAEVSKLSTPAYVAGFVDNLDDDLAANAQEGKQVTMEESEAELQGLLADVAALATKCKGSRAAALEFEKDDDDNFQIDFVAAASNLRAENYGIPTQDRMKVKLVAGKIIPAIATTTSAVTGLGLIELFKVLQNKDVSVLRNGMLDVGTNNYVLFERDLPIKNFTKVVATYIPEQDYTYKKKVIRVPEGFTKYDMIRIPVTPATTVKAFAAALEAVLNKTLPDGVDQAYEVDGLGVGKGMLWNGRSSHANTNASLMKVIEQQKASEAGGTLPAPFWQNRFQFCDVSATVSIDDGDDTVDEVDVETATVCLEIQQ
Nature of the test: Leishmania donovani Ubiquitin Activating Enzyme (LdE1). The following applies: 30 µM. The class given is functional.

Test [3] deals with AMP-activated protein kinase, AMPK (Homo sapiens) (UniProt P54646+O43741+P54619+Q9UGJ0+Q9Y478+Q13131+Q9UGI9). Nature of the test: AMP-dependent Kinase enzyme assay. An in vitro enzyme assay that detects ADP turnover that is directly proportional to AMPK activity. This uses naive AMPK that is activated during the assay with MK-8722. The following applies: 30 µM. The class given is functional.

Test [4] has as its target Sialic acid-binding Ig-like lectin 9 (Homo sapiens) (UniProt Q9Y336). Nature of the test: Hs-Siglec9 ALPHAscreen SOP 20170721. As to conditions: 10 µM. Background: Alpha assays give light when donor and acceptor beads are brought close together.
Test [5] relates to Trypanosoma cruzi. Nature of the test: Trypanosoma cruzi phosphomannomutase and mannose-1-phosphate guanylyltransferase assay. The class given is functional. As to conditions: 10 µM.
The target of test [6] is T2, Arginase-2, mitochondrial (Homo sapiens) (UniProt P78540).
T2 sequence (whole entry): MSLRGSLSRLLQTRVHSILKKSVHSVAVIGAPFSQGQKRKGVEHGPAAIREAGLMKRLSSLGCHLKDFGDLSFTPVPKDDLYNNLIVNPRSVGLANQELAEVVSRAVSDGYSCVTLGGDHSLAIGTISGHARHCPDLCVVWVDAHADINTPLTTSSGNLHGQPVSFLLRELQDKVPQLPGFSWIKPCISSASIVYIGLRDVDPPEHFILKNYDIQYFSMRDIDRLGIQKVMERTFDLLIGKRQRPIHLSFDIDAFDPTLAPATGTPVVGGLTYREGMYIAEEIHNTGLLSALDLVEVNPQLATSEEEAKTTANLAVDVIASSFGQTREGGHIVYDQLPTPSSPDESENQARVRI
Nature of the test: in vitro enzyme assay to detect the production of urea directly proportional to the activity of Arginase II. Note: in the data most compounds retested in dose-response had high values. The class given is functional. The following applies: 33.3 µM.

For test [7], the target named is T3, Proteasome subunit beta (Trypanosoma cruzi) (UniProt O96673).
T3 sequence (whole entry): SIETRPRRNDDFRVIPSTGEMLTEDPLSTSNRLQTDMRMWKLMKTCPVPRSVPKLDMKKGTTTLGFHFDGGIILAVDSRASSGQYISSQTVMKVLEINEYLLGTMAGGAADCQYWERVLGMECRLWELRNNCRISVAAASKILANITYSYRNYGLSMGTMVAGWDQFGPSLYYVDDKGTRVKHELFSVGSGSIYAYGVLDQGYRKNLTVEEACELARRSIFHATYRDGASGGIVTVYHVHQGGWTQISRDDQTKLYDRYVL
Nature of the test: Trypanosoma cruzi proteasome chymotrypsin-like activity (TcProtChymo) assay. Note: in the data most compounds retested in dose-response had high values. The class given is functional. The following applies: 9.37 µM.

For test [8], the species on record is Homo sapiens. Nature of the test: To identify inhibition of the IFN signalling (Jak-Stat) pathway via expression of an eGFP reporter gene under the control of an IFN-stimulated response element (ISRE) containing MxA promoter. Type of test: functional. The following applies: 30 µM. (Reporter assays use an easily measured gene product as a stand-in for the process of interest.)

The target of test [9] is T4, Tyrosyl-tRNA synthetase, putative (Trypanosoma cruzi (strain CL Brener)) (UniProt Q4DSP6).
T4 sequence (whole entry): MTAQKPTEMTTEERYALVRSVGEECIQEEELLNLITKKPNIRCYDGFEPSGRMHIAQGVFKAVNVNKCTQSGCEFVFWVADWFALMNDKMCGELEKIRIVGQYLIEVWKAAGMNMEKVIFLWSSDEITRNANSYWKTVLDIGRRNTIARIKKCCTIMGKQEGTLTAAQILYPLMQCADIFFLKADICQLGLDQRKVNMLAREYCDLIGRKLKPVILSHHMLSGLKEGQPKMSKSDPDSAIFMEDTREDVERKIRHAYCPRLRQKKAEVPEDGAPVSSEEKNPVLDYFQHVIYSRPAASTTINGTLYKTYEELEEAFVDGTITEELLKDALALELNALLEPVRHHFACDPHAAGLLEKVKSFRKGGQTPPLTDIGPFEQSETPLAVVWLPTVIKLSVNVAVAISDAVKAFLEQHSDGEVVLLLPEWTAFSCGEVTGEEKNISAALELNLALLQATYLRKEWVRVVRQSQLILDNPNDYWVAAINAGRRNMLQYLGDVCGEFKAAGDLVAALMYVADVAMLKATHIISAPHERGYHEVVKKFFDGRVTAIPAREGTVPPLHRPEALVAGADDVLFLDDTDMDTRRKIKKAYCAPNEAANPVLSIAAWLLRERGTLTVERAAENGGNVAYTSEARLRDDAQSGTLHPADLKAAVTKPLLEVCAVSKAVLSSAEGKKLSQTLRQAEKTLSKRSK
Nature of the test: Trypanosoma cruzi tyrosyl tRNA synthetase (TcYRS) _High Tyrosine SOP. Note: in the data most compounds retested in dose-response had high values. Type of test: functional. As to conditions: 30 µM.

In test [10] the target is T4, Tyrosyl-tRNA synthetase, putative (Trypanosoma cruzi (strain CL Brener)). Nature of the test: Trypanosoma cruzi tyrosyl tRNA synthetase (TcYRS) SOP. The class given is functional. The following applies: 30 µM.
In test [11] the target is Chromo domain-containing protein 1 (Saccharomyces cerevisiae (strain ATCC 204508 / S288c) (Baker's yeast)) (UniProt P32657). Nature of the test: ScCHD-1 Enzyme Inhibition Assay. Note: in the data most compounds retested in dose-response had high values. The class given is functional. As to conditions: 30 µM.
Chain of Chromo domain-containing protein 1 (Saccharomyces cerevisiae (strain ATCC 204508 / S288c) (Baker's yeast)) (P32657 whole entry, the tested form may be a part): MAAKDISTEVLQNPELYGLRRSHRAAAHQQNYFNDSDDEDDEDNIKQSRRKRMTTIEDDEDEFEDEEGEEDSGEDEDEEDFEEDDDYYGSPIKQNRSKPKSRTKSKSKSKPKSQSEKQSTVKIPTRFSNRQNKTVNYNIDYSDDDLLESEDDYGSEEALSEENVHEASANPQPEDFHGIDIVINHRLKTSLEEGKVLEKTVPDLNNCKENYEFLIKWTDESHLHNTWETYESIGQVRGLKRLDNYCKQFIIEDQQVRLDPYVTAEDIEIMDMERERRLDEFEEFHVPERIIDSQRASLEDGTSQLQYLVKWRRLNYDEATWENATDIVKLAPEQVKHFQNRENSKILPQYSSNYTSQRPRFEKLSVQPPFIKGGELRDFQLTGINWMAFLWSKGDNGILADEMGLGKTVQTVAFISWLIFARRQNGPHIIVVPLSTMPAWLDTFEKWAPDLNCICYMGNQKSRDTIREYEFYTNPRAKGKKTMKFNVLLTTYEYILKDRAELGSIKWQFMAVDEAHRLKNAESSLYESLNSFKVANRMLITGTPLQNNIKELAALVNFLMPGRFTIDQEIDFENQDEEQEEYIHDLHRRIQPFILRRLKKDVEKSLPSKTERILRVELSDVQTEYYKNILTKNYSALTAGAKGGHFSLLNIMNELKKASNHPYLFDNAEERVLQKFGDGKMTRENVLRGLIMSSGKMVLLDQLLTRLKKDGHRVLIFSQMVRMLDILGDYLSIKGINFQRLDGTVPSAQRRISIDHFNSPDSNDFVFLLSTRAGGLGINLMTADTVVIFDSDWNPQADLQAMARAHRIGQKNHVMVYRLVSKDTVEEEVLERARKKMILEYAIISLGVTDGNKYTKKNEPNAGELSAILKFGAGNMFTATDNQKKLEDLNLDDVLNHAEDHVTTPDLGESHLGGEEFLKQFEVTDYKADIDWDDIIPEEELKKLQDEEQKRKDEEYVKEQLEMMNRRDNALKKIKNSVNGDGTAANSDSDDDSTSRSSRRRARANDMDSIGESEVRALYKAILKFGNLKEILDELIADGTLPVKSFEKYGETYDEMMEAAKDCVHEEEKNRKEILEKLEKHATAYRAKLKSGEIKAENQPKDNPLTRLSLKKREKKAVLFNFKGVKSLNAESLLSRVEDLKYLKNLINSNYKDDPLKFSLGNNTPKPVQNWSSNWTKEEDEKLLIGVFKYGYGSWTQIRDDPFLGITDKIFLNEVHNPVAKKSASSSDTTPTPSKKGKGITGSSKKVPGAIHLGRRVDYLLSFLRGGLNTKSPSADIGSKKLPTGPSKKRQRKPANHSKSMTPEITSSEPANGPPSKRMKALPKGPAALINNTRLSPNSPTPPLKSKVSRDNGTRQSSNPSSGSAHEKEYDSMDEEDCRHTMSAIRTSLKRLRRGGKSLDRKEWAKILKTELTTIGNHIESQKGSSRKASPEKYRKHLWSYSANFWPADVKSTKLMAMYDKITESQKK

Chain of Sialic acid-binding Ig-like lectin 9 (Homo sapiens) (Q9Y336 whole entry): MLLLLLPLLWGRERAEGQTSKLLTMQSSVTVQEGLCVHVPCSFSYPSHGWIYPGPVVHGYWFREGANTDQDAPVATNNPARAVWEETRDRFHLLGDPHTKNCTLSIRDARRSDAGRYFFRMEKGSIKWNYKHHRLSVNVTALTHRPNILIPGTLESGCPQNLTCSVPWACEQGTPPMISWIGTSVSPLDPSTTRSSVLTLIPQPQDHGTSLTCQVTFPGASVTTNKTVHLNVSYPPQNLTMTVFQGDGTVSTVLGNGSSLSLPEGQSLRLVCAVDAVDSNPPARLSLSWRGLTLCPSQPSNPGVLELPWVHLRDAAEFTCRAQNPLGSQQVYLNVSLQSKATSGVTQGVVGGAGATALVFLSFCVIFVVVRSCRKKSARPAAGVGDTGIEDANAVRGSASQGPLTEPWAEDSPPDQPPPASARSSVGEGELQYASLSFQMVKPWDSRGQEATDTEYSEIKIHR

Regarding `CCc1n[nH]c(C2CN(C(=O)c3cnc(C)s3)CCO2)n1` (stereo not given), the Percent Effect was -5.53% in test [1]; 12.7% in test [2]; -5.15% in test [3]; 12.5% in [4]; 5% in test [5]; -1.9% in test [6]. The Percent Effect in [7] was -3.03%; in test [8], -0.688%; in [9], 3.45%; in test [10], 8.86%; in test [11] it was -5.66%.

As to `CN(Cc1ccco1)[C@@H]1CN(C(=O)c2ccnnc2)C[C@@H]2CCCO[C@@H]21`, the Percent Effect in test [1] is -2.86%; in test [2] it was 2.74%; in [3], -3.12%; in test [4], 2.33%; in [5], 4.76%; in test [6], 2.4%. The Percent Effect in [7] was 0.77%; in [8], -17.3%; in test [9] it was 2.08%; in [10], 8.64%; in test [11], 1.23%.

On to `Cc1noc(C)c1CNCC1CCCN1c1cccnn1` (stereo not given), for which the Percent Effect was -6.8% in test [1]; -5.2% in test [2]; 5.72% in [3]; -3.1% in test [4]; -4.02% in [5]; -3.16% in test [6]. For the same compound, the Percent Effect in test [7] is -2.83%; in test [8], 6.36%; in test [9], 1.91%; in [10], -2.35%; in test [11], -1.61%.

As for `Cc1noc([C@@]23CCO[C@@H]2CCN(C(=O)c2sccc2C)C3)n1`, the Percent Effect was -3.07% in test [1]; 5.33% in [2]; 2.33% in [3]; -2.88% in [4]; 2.12% in [5]; -46.1% in test [6]. Besides, the Percent Effect worked out at 0.513% in test [7]; 1.48% in [8]; 1.04% in test [9]; 0% in test [10]; 1.44% in test [11].

Turning to `N#Cc1ccc(OC2CCN(C(=O)c3ccc4c(c3)OCO4)CC2)nc1`, the Percent Effect in test [1] is -3.87%; in [2] it was 13.7%; in test [3], -6.59%; in test [4], 16.4%; in test [5] it was 6.07%; in [6] it was -0.909%. For the same compound, the Percent Effect was 2.13% in test [7]; 8.98% in test [8]; 3.23% in [9]; 15% in [10]; -2.59% in [11].

Turning to `COCc1nc(C(=O)N2CCCCC2Cn2cc(C)cn2)cs1` (stereo not given), the Percent Effect in [1] was -5.14%; in test [2] it was -2.6%; in test [3], 6.14%; in [4] it was -7.79%; in [5], -5.19%; in test [6], -1.47%. Besides, the Percent Effect is 5.42% in [7]; 6.8% in [8]; -1.91% in test [9]; -4.71% in test [10]; -21.5% in test [11].

In the case of `CCn1cc(C(=O)NC2CCN(S(C)(=O)=O)CC2)c2ccccc21`, the Percent Effect was -3.22% in test [1]; 16.2% in test [2]; -3.16% in [3]; 22.3% in test [4]; 4.01% in [5]; 0.248% in test [6]. The Percent Effect in test [7] is 5.41%; in [8] it was 6.18%; in test [9] it was 2.15%; in [10], 16.1%; in [11], -6.57%.

In the case of `CCC(CC)c1cc(CNC(=O)N2CCOC(C)C2)on1` (stereo not given), the Percent Effect in test [1] is -3.56%; in test [2], -2.7%; in test [3], -0.766%; in test [4], -6.02%; in [5] it was -1.86%; in test [6] it was 2.23%. Moreover, the Percent Effect is -2.66% in test [7]; 3.72% in test [8]; 3.23% in [9]; 1.24% in test [10]; 0.0369% in test [11].

With `Cn1cnc(S(=O)(=O)N2CCN(Cc3ccco3)CC2)c1Cl`, the Percent Effect in [1] was -3.16%; in [2], 4.17%; in [3] it was -1.11%; in test [4] it was 4.71%; in [5] it was 0.291%; in [6], 0%. In addition, the Percent Effect in test [7] was 4.74%; in [8], 8.03%; in test [9] it was -17.9%; in [10] it was 5.13%; in test [11], -0.35%.

In the case of `CC(C)c1nc2n(n1)CC(NCc1nnc(C(C)C)o1)CC2` (stereo not given), the Percent Effect is -2.44% in test [1]; 13.5% in [2]; 139% in test [3]; 8.12% in test [4]; 7.08% in [5]; -4.81% in test [6]. For the same compound, the Percent Effect in test [7] was 5.41%; in test [8], 10.9%; in test [9], 6.4%; in test [10] it was 18.5%; in test [11], -8.46%.
